According to PubChem BioAssay (NCI):
This is part of a sample that, as a whole, favours compounds with a hit. Of some 79,000 tested, about 15% had one in any assay. Rule as the data show it: active = growth inhibition above about 70%; inactive = the rest.

Assays:
[1] = NCI Yeast Anticancer Drug Screen. Data for the rad50 strain (AID 155);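 also: 0% = growth of vehicle-only cultures of the same strain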; conditions: S. cerevisiae rad50 strain growth inhibition; at 50.0 µM; stronger effect = higher value
How it was run: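 Genetically altered yeast (DNA repair pathway); compound treatment; growth inhibition vs vehicle ctrl.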

[2] = NCI Yeast Anticancer Drug Screen. Data for the mec2-1 strain (AID 157); conditions: S. cerevisiae mec2-1 strain, at 50.0 µM, stronger effect = higher value
How it was run: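 Compounds were applied to mec2-1 yeast cells. Their growth was then compared with that of vehicle-treated cultures to give growth inhibition.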

[3] = NCI Yeast Anticancer Drug Screen. Data for the sgs1 mgt1 strain (AID 161);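 also: 0% = growth of cultures given vehicle only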; conditions: S. cerevisiae sgs1 mgt1 strain, at 50.0 µM, stronger effect = higher value
How it was run: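 Percent growth inhibition was derived by comparing compound-exposed mutant yeast with vehicle-exposed cultures. The strain carries alterations in DNA damage repair.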

[4] = NCI Yeast Anticancer Drug Screen. Data for the cln2 rad14 strain (AID 165);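 also: 0% = growth equal to vehicle treated cultures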; conditions: S. cerevisiae cln2 rad14 strain, at 50.0 µM, stronger effect = higher value
How it was run: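 Strain: cln2 rad14 yeast, altered in cell cycle control and DNA damage repair. Read-out: growth inhibition vs vehicle.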

[5] = NCI Yeast Anticancer Drug Screen. Data for the bub3 strain (AID 167); conditions: S. cerevisiae bub3 mutant strain, at 50.0 µM, stronger effect = higher value
How it was run: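 Yeast carrying a defined mutation is treated with each compound, and growth is compared with that of vehicle-exposed cells to give inhibition.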

[6] = NCI Yeast Anticancer Drug Screen. Data for the mlh1 rad18 strain (AID 175); conditions: S. cerevisiae mlh1 rad18 strain growth inhibition; at 50.0 µM; stronger effect = higher value
How it was run: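 A repair-deficient yeast strain is exposed to test compound, and growth is scored relative to vehicle-treated controls.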

Measured: growth inhibition

Cn1c(N)c2c(=O)n(C)c3c(c2c(C#N)c1=O)CCSc1ccccc1-3
inactive: [1] -4.4% | [2] -6.35% | [3] 0.25% | [4] -36.5% | [5] -5.2% | [6] -1.9%

Cc1c2ccccc2nc(CSc2n[nH]c(=S)s2)[n+]1[O-]
inactive: [1] -8.55% | [2] 18.6% | [3] 8% | [4] -44.5% | [5] 8.5% | [6] 20%

COc1cc2c(oc(=O)c3cc4cc([Si](C)(C)C)oc4c(OC)c32)c2cccc(O)c12
inactive: [1] -0.5% | [2] -27.4% | [3] -26.6% | [4] -23.2% | [5] 6.9% | [6] -8.25%

[N-]=[N+]=NCC1OCC(O)C(OCc2ccccc2)C1OCc1ccccc1 (stereo not drawn)
inactive: [1] -8.6% | [2] -10.4% | [3] -3.75% | [4] -11.8% | [5] -10.4% | [6] 3.3%

COC(=O)c1c2c(cc3c1CC1(Cc4cc5c(cc4C1=O)CCC5)C3)CCC2 (stereo not drawn)
inactive: [1] -23.4% | [2] -37% | [3] -2.4% | [4] 0.45% | [5] 10.8% | [6] 3.3%

O=C(O)C1CCCCN1/N=C/c1cccc([N+](=O)[O-])c1 (stereo not drawn)
inactive: [1] 36% | [2] 11.9% | [3] 22% | [4] 1.3% | [5] 26.9% | [6] 11.9%

NC(=O)c1ccc(C(F)(F)F)cc1O
inactive: [1] 7.6% | [2] 12.6% | [3] -4.65% | [4] -21.4% | [5] 1.2% | [6] 10%

CCOCC/C(=N\Nc1ccc([N+](=O)[O-])cc1[N+](=O)[O-])c1ccccc1
inactive: [1] 19.8% | [2] 5.85% | [3] 11.2% | [4] 19.6% | [5] 30% | [6] 9.55%

CCCCCCCCCCCCCCNC(=O)C(C)O (stereo not drawn)
inactive: [1] 2% | [2] -23.8% | [3] -15.7% | [4] -35.2% | [5] 11.3% | [6] -2.2%

C[N+](C)(C)CBr
inactive: [1] 36.8% | [2] -11% | [3] -21.5% | [4] -40.6% | [5] 4.75% | [6] -37.2%

COc1ccc(C2CC(c3c(C)nn(-c4ccccc4)c3-c3ccc(C)cc3O)=NN2c2ccccc2)cc1 (stereo not drawn)
inactive: [1] -3.95% | [2] -12.3% | [3] -11.1% | [4] -2% | [5] -3% | [6] 50.5%

O=C(CCBr)NC(=O)OC/C=C\c1ccccc1
inactive: [1] 7.7% | [2] 34.8% | [3] 12.2% | [4] 8% | [5] 5.1% | [6] 15.2%

O=C1c2ccccc2C(=O)N1C1(C(=O)O)CCCC1
inactive: [1] -5.3% | [2] -7.6% | [3] -7.65% | [4] -27.1% | [5] -15.6% | [6] -10.4%

CCCCCC(=O)/C=C/CC(CCCCCCC#N)C(CC(OC)OC)[N+](=O)[O-] (stereo not drawn)
inactive: [1] -42.2% | [2] -24.2% | [3] 0.9% | [4] 14.3% | [5] -1.75% | [6] -37.4%

CCOC(=O)C(=CN1CCCc2ccccc21)C(=O)OCC
inactive: [1] 5.05% | [2] -17.1% | [3] 13.6% | [4] -35% | [5] 5.4% | [6] -6.15%

CCC(=O)Oc1ccc(C(C)(C)C)cc1
inactive: [1] -5.85% | [2] -3.75% | [3] 1.95% | [4] -2.25% | [5] 11.1% | [6] 1.1%

CC(=O)c1c(O)cccc1O
inactive: [1] -11.8% | [2] -13.8% | [3] -1.75% | [4] 8.7% | [5] 8.7% | [6] -3.75%

CCc1cccc(CC)c1N(C(C)=O)C(C)=O
inactive: [1] 8.55% | [2] -1.3% | [3] -11.7% | [4] -8.85% | [5] 19.2% | [6] 3.2%

CN(C)c1cc(N(C)C)c2cc(C#N)ccc2n1
inactive: [1] 15.4% | [2] 3.05% | [3] 17.2% | [4] -5.45% | [5] 0.9% | [6] 5.75%

CCOC(=O)CNC(=O)CCC(=O)OC
inactive: [1] -11% | [2] -4.8% | [3] 17.4% | [4] -10.6% | [5] 5.55% | [6] -9.1%

S=C(Cc1ccccc1)Nc1ccccc1
inactive: [1] 12.1% | [2] -18.5% | [3] 14.1% | [4] -22.9% | [5] -25.4% | [6] 3.3%

O=C(O)CSc1ccc2c3c(cccc13)C(=O)c1ccccc1-2
inactive: [1] -9.9% | [2] 27.4% | [3] 7.95% | [4] 26% | [5] 56.8% | [6] 3.1%

Cc1cc2nc(C(C)(C)O)[nH]c2cc1C
inactive: [1] 0.2% | [2] -4.8% | [3] 2.8% | [4] 8.2% | [5] 1.6% | [6] 13.2%

Cc1cccc2cc3ccc4ccccc4c3cc12
inactive: [1] 29.7% | [2] 13.8% | [3] 21.9% | [4] 14.8% | [5] 4.1% | [6] 20.6%

C/C(=N\Nc1ccccc1)c1sc(-c2nc(C)c(/C(C)=N/Nc3ccccc3)s2)nc1C
inactive: [1] 24.3% | [2] -3.2% | [3] 14.3% | [4] -29% | [5] 17.6% | [6] 25.2%

NC(=O)N1CCCC1
inactive: [1] -1.65% | [2] 13.1% | [3] -3.7% | [4] 7.7% | [5] 9.45% | [6] 2.15%

Cc1ccccc1C=O
inactive: [1] -2.75% | [2] -32.6% | [3] 5.15% | [4] -3.35% | [5] -0.2% | [6] -0.85%

CN(C)CCOC(=O)c1cccc(CCl)c1
inactive: [1] 15.9% | [2] 6.3% | [3] 5.75% | [4] 44.4% | [5] 25.4% | [6] 7.95%

COc1ccc([N+](=O)[O-])cc1NC(=O)Nc1ccc(F)c([N+](=O)[O-])c1
inactive: [1] 8.6% | [2] 3.4% | [3] -6.3% | [4] 0.2% | [5] -3.8% | [6] 6.3%

CCCCCCCN(CCCCCCC)CC(O)c1cc2ccccc2c2cc(Br)ccc12 (stereo not drawn)
inactive: [1] -52.9% | [2] -33% | [3] -41% | [4] -25% | [5] -69.1% | [6] -109%

CCOC(=O)CN1CCC(C(=O)OCC)CC1
inactive: [1] 7.75% | [2] -27% | [3] 20.6% | [4] 12.9% | [5] -3.05% | [6] 20.8%

CC(C)OC(CCC#N)c1ccccc1 (stereo not drawn)
inactive: [1] -20.1% | [2] -48.6% | [3] -33.3% | [4] -8.3% | [5] -32.9% | [6] -34.1%

OCC(O)C(O)C(O)[C@H](O)c1nc2ccccc2[nH]1 (stereo partly drawn)
inactive: [1] -15.7% | [2] -1.7% | [3] 0.15% | [4] -19.6% | [5] 27.4% | [6] 14.8%

COc1cc(C)c(C#N)c(OC)n1
inactive: [1] 19.4% | [2] -7.8% | [3] 9.9% | [4] 12.9% | [5] 20.2% | [6] 14.8%

O=COCCCc1ccccc1
inactive: [1] 15.8% | [2] -1.85% | [3] 11.8% | [4] -5.2% | [5] 3.15% | [6] -23.7%

O=c1onc2c3ccccc3ncn12
inactive: [1] 15.2% | [2] 7.6% | [3] -21.2% | [4] -11.4% | [5] -8.6% | [6] 0.65%

S=c1ccc2ccccc2[nH]1
inactive: [1] -16.9% | [2] -8.15% | [3] -0.75% | [4] -13% | [5] -16.1% | [6] -13.8%

C/C(=N/NC(N)=O)c1ccc([N+](=O)[O-])o1
inactive: [1] 29.9% | [2] 9.9% | [3] 30.8% | [4] 16.1% | [5] 14.9% | [6] 47.2%

Cc1ccc(OCc2ccccc2)n[n+]1[O-]
inactive: [1] -20.6% | [2] -16.8% | [3] -10.8% | [4] -9.85% | [5] -9.7% | [6] -3%

O=C1NC(=O)C(c2ccc(C(=O)O)cc2)N1 (stereo not drawn)
inactive: [1] -12.8% | [2] -10% | [3] 0.05% | [4] 8.45% | [5] -5.5% | [6] -2.25%

CCNC(=O)NCc1cc(C)ccc1C
inactive: [1] 7.85% | [2] -12.2% | [3] -11.4% | [4] 19.2% | [5] 6.45% | [6] 12.1%

Cc1cn(C2CC3[O][Sn]([c]4ccccc4)([c]4ccccc4)[O]CC3O2)c(=O)[nH]c1=O (stereo not drawn)
inactive: [1] 8.65% | [2] 35.8% | [3] 16.6% | [4] 7.6% | [5] 13.2% | [6] 47%

CCc1ccc(OC(=O)CCl)cc1
inactive: [1] -19.4% | [2] 9.5% | [3] -21.6% | [4] -28.7% | [5] -3.4% | [6] -42.5%
